# Compound activity (PubChem BioAssay)
# RXFP1 antagonist = qHTS Assay for Antagonists of the Relaxin Receptor RXFP1; activity change, negative = inhibition, % at 57.5 µM; actives 0.59% (n = 350,000); AID 1259400, 2018; Relaxin receptor 1 (Homo sapiens), Q9HBX9; HEK293-RXFP1, relaxin-stimulated cAMP HTRF, 30 min; active compounds read low;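 active = activity change of -60% or lower, but not beyond a set lower limit; inconclusive = change between -60% and -40%, or beyond the set limit; inactive = change above -40%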; note: % is set by controls: 0 for no effect and ±100 for the full control effect
# Target sequence (Q9HBX9 whole entry, looked up): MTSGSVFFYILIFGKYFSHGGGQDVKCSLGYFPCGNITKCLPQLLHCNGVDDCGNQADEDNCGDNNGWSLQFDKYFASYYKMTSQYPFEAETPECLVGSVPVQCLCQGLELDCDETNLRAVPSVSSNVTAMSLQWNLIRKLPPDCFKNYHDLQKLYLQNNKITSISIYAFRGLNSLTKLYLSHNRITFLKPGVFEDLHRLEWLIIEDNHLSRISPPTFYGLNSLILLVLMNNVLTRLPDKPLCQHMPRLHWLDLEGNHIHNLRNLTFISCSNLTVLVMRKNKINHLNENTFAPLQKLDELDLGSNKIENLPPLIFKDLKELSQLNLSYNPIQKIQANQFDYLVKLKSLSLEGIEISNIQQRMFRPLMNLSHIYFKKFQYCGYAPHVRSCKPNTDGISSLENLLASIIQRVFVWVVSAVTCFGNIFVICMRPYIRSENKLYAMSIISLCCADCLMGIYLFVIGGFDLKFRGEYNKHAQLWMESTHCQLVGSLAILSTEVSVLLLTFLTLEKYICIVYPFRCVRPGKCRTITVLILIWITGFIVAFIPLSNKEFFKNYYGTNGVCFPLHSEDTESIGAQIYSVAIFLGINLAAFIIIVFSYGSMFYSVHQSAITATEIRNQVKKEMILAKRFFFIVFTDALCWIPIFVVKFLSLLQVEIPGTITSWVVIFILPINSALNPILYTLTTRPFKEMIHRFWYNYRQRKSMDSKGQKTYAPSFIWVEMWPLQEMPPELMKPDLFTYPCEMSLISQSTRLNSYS
# gsp antagonist = qHTS for Antagonists of gsp, the Etiologic Mutation Responsible for Fibrous Dysplasia/McCune-Albright Syndrome: qHTS. gsp-mutant cells, cAMP HTRF, 30 min. Potency, µM (series often up to 76.9 µM), without a hit: top-dose activity change, negative = inhibition, most hits filed as inhibitors. actives 0.4% (n = 340,000). AID 624288, 2012; calls by dose curve; cell line not stated here;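 note: intracellular cAMP measured with PDE inhibitor Ro 20-1724 present during compound exposure; potency is the fitted concentration of half-maximal effect; % is set by controls: 0 for no effect and ±100 for the full control effect; nearly all actives have a fitted effect of over 65% in size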
#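 G418-selected cells were plated in DMEM/10% FBS for 16-24 h at 37C, then treated with compounds plus the PDE inhibitor […] (300 uM solution added) for 30 min at 37C. Intracellular cAMP was measured by HTRF after 30 min lysis at room temperature.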
# gsp ag = qHTS for Agonist of gsp, the Etiologic Mutation Responsible for Fibrous Dysplasia/McCune-Albright Syndrome: qHTS. gsp mutant cells, cAMP HTRF, 30 min. Potency, µM (titrated, usually from 76.9 µM), without a hit: at the highest dose activation (cAMP increase), usual class: activators. actives 0.13% (n = 340,000). AID 624287, 2012; active = well fitted activation curve with a large enough effect; inconclusive = small, poorly fitted or top-dose-only effect, or another doubt; inactive = no such curve, though single readings can be large or run the other way; cell line not stated here;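 note: phosphodiesterase inhibitor Ro 20-1724 added with compounds to block cAMP breakdown; potency is the fitted concentration of half-maximal effect; nearly all actives have a fitted effect of over 60% in size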
#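 Cells in DMEM/10% FBS with G418 were pretreated with compounds in DMSO plus […] (300 uM stock) for 30 min at 37C. cAMP was measured by HTRF (cAMP-d2 plus anti-cAMP antibody-K) after 30 min at room temperature.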
# CCT chaperon mod = High-Throughput Screening for Modulators of Cytosolic Chaperonin Activity. purified chaperonin ATPase assay, HTRF ADP detection, 30 min. activity change, % (concentration not given with the values), hits read low. actives 0.3% (n = 360,000). AID 651819, 2012; in the data active = activity change below about -30%; note: % is set by controls: 0 for no effect and ±100 for the full control effect
#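 TRiC (40 or 20 nM final, by batch activity) in 30 mM Tris pH 7.4, 100 mM KCl, 5 mM MgCl2, 1 mM DTT was treated with compound at 76 uM single dose, then 10 uM ATP, 30 min at 37 °C. ADP was read by HTRF Transcreener.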
# RXFP1 ag = qHTS Assay for Agonists of the Relaxin Receptor RXFP1 | HEK293T-RXFP1 cAMP TR-FRET, 30 min; response scale: percent of porcine relaxin response, buffer zero | Potency, µM (series often up to 57.5 µM), for inactives: top-dose activation, hits mostly activators | actives 0.3% (n = 370,000); note: potency is the fitted concentration of half-maximal effect; % is set by controls: 0 for no effect and ±100 for the full control effect; nearly all actives have a fitted effect of over 60% in size
#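 cAMP rise read by TR-FRET after 30 min, 37C compound exposure (up to 58 uM) in RXFP1-transfected HEK293 cells with Ro 20174 present. EC50 from Hill-equation fits, with 29 nM porcine relaxin as 100% and buffer as basal.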
# MmCpn inh = Inhibitors of TCP-1 ring complex (TRiC) of Methanococcus maripaludis (MmCpn): qHTS; Chaperonin Mm-Cpn (Methanococcus maripaludis); purified Mm-Cpn ATPase, ADP Transcreener TR-FRET; Potency, µM (titrated, usually from 76.9 µM), for inactives: top-dose activity, negative = inhibition, most hits filed as inhibitors; actives 0.031% (n = 330,000); note: potency is the fitted concentration of half-maximal effect; % is set by controls: 0 for no effect and ±100 for the full control effect; nearly all actives have a fitted effect of over 80% in size
#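 ATPase read-out: TR-FRET ADP immunoassay (anti-ADP Eu cryptate vs ADP-d2), ex 320 nm, em 590/665 nm; signal drops as ADP forms. Enzyme 25 nM, ATP 10 uM, 30 min at 37°C after 10 min compound preincubation.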
# Active calls of the source: *; ? = inconclusive; . = no result given; [ ] = remark or other dose. Compounds with a hit are over-represented: about 1.2% of the library has one in this group of screens. Unless noted, calls come from the whole dose curve; as a rule, active = well fitted curve in the direction sought with a large enough effect; inconclusive = small, poorly fitted or top-dose-only effect, or another doubt; inactive = no such curve, though single readings can be large; an effect the other way counts as inactive or inconclusive.
SMILES,RXFP1 antagonist,gsp antagonist,gsp ag,CCT chaperon mod,RXFP1 ag,MmCpn inh
O=C(N/N=C/c1cc2c3c(c1O)CCCN3CCC2)c1ccccc1O,-76*,?,-6%[15.4 µM],-5,2%,-6%
CCc1cc2ccc(C)cc2nc1SCC(=O)Nc1cc(C)on1,3,-4%,-3%[15.4 µM],2,19%,5%
O=C1CC(=Nc2ccccc2)NN1c1ccccc1,-7,50µM*,-26%,1,0%,1%
CCCC[C@]12Cc3cc(C#N)ccc3C(O1)c1c(cc(C)n(Cc3ccccc3)c1=O)O2,.,.,.,.,3.2µM*,-9%[15.4 µM]
COc1ccc(NC(=O)C2CCC(CNS(=O)(=O)c3ccc(Br)s3)CC2)c(OC)c1 (stereo not given),2,.,.,.,-5%,.
O=[N+]([O-])c1ccc(N/N=C/c2ccc(O)c(O)c2O)c(S(=O)(=O)N2CCOCC2)c1,-85*,?,15%[15.4 µM],-2,1%,-2%
CCOC(=O)c1cccc(NC(=O)CSc2nnc(COc3ccccc3)n2CC)c1,-1,?,26%,-2,0%,-1%
CCN(CC)c1ccc(NS(=O)(=O)c2ccc(-c3coc(C)n3)cc2)c(C)c1,.,.,.,.,-1%,.
S=C(c1cn(CCOc2ccccc2)c2ccccc12)N1CCCC1,4,?,?,-1,-1%,-22%
CC1(C)Cc2ccccc2-c2c1c(=O)n(Cc1ccccc1)c1nnnn21,-8,-17%,?,0,0%,0%
COc1ccc(C)cc1NC(=O)c1sc2ncnc(N3CCN(c4ccccn4)CC3)c2c1C,-1,?,17%[15.4 µM],-139*,?,-10%
CN(C)CCCO[C@@H]1[C@H]2OC(C)(C)O[C@H]2O[C@@H]1[C@H](O)CO,.,5%,.,-88*,0%,-5%
Nc1nc(=O)n([C@@H]2O[C@H](CO)[C@@H](O)[C@@H]2F)cc1I,3,.,.,.,.,.
Cn1cnc(S(=O)(=O)N2CCN(c3ccccc3)CC2)c1,?,8%,14%,-78*,2%,0%
CCOC(=O)c1cc(NC(=O)CC(C)(C)CC(=O)O)ccc1N1CCCCC1,-12,32µM*,0%,2,2%,-3%
COc1cccc(CNc2nc3ccccc3c3nc(-c4cccc(C)c4)nn23)c1,-6,.,.,.,5%,.
COc1cccc(N2CCN(C(=O)CCc3nnc4ccc(N5CCCC5)nn34)CC2)c1,29,-26%,2%,-42*,12%,-9%
CC(C)CN(C(=O)COC(=O)c1cc(=O)[nH]c2ccccc12)c1c(N)n(Cc2ccccc2)c(=O)[nH]c1=O,4,-8%,16%,-30*,.,.
CCN(CC)S(=O)(=O)c1ccc2c(c1)nc(SCn1nnc3ccccc3c1=O)n2CC,5,6%,35µM*,1,27%,-5%
CS(=O)(=O)n1nc(-c2ccc(Cl)cc2)nc1N,-1,5%,11%[15.4 µM],-2,1%,-4%
C[C@@H]1CN([C@@H](C)CO)C(=O)CCCn2cc(nn2)CO[C@H]1CN(C)S(=O)(=O)c1ccccc1C#N,13,.,?,-53*,.,.
O=C(OCc1nnc(-c2ccccc2)o1)c1ccc([N+](=O)[O-])o1,40,7%,-11%[15.4 µM],-1,0%,3%
CN1c2ccsc2C(O)=C(C(=O)Nc2ccccc2)S1(=O)=O,-3,?,-39%,-1,-2%,0%
O=C(CN1CCN(Cc2ccccc2)CC1)N/N=C/c1cccnc1,0,8%,1%,-36*,1%,0%
COc1ccc2c(c1)c(CC(=O)Nc1ccc(C(C)=O)cc1)c(C)n2C(=O)c1ccc(Cl)cc1,3,-17%,0%,-2,5%,-23%
SMILES,RXFP1 antagonist,gsp antagonist,gsp ag,CCT chaperon mod,RXFP1 ag,MmCpn inh
CCOC(=O)c1cc(S(=O)(=O)Nc2ccc(C)cc2Cl)[nH]n1,.,.,.,.,5%,.
CN1CCN(c2nc3c(c(=O)n(C)c(=O)n3C)n2Cc2cccc3ccccc23)CC1,-20,3%,25µM*,-4,0%,1%
O=C(CS(=O)(=O)c1ccc(F)cc1)Nc1nnc(-c2cccs2)o1,-5,2%,-10%[15.4 µM],0,0%,1%
COC(=O)c1sc(S(=O)(=O)N2CCCCC2C(=O)O)c(C(=O)OC)c1C (stereo not given),2,-31%,?,0,1%,0%
COc1ccc(C2c3cc(OC)c(OC)cc3CC(=O)N2c2ccc(C)cc2)cc1 (stereo not given),-2,.,.,.,1%,.
O=C(CSc1nc(-c2ccco2)nc2cc(=O)[nH]n12)Nc1ccccc1F,-9,.,.,.,0%,.
Cc1ccc(-c2noc(C3CCCN(C(=O)c4c(F)cccc4F)C3)n2)cc1 (stereo not given),-13,?,8%,2,-1%,1%
Cc1nc2c(C(=O)NCCc3ccccc3)c[nH]n2c(=O)c1Cc1ccccc1F,.,.,.,.,-6%,.
CCS(=O)(=O)c1nc(S(=O)(=O)c2ccc(C)cc2)c(N2CCN(C)CC2)s1,6,-3%,?,-1,25µM*,-3%
CCN(CC)c1ccc(/C=N/n2c(-c3ccccc3Br)n[nH]c2=S)cc1,-84*,?,-11%[15.4 µM],2,0%,-7%
CCOc1ccc(CCNC(=O)c2[nH]c(C)c(C(C)=O)c2CC)cc1OCC,-7,-7%,?,-4,-1%,1%
O=C1COc2ccc(S(=O)(=O)Nc3ccc(F)cc3)cc2N1,33,-2%,2.2µM*,-3,1%,0%
CCOc1cc(-c2ccc(OC(=O)c3ccc(C)cc3)c(OC)c2)cc(=O)c2c(C)oc(C)c12,-64*,.,.,.,1%,.
Cn1c(=O)c2c(nc(N3CCCC3)n2C)n(C)c1=O,-2,-5%,20µM*,0,15%,1%
NC(=O)C1CCN(c2nc(-c3ccccc3)cs2)CC1,.,.,.,.,.,-3%
Cc1cc(C(=O)N2CCCC(N3CCN(c4cccc(C(F)(F)F)c4)CC3)C2)n[nH]1 (stereo not given),2,-2%,-1%,-2,2%,-2%
COc1ccc(COc2ccccc2C(=O)NCc2ccccc2)cc1F,1,28µM*,-29%,-2,1%,-1%
c1ccc(CN2CCN(C(c3ccccc3)c3ccccc3)CC2)cc1,-104*,3%,50%[15.4 µM],-2,1%,-1%
Cc1ccc2cc(C)c(Sc3nnnn3-c3ccccc3)nc2c1,.,7%,4%,-15,6%,0%
Cc1cc(C)c(NC(=O)COC(=O)Cc2cccs2)c(C)c1,-109*,8%,-5%[15.4 µM],0,0%,-6%
